A selection: hits, their analogues and other compounds. The true share with any hit is near 0.74%.
TSHR antagonist – blocks TSH signaling through the human TSH receptor; P16473; TSHR-expressing cells, TSH-stimulated cAMP HTRF, 2 h; hits give low values; activity change, negative = inhibition, % at 11.5 µM; 330,000 compounds, 0.2% hits;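 active means activity change below a set negative limit, meaning inhibition stronger than a set level, cut at about -70% in these data; inconclusive means activity change between two set negative limits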
Target sequence (P16473 whole entry, looked up): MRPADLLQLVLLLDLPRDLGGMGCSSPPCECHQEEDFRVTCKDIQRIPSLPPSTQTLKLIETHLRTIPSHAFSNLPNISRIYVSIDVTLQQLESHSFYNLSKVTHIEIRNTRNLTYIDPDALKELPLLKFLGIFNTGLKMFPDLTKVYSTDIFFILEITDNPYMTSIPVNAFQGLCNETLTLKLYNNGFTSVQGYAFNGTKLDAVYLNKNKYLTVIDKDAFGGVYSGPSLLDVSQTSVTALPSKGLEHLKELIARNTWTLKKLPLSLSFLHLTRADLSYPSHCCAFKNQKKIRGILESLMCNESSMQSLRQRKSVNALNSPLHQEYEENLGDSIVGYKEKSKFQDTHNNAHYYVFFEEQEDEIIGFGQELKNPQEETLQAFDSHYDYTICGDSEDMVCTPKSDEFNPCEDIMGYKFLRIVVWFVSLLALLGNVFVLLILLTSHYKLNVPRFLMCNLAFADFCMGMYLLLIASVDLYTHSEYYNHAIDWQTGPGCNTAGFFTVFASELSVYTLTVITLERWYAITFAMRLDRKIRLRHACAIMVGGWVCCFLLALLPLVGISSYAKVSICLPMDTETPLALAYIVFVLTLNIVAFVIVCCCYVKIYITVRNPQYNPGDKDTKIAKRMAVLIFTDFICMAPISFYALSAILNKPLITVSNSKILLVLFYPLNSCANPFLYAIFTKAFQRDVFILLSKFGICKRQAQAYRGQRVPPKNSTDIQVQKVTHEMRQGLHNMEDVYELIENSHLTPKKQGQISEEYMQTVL
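TSHR-expressing cells, 200/well, pre-treated with compound, then stimulated with EC80 TSH (4nM final) for 2 hours at 37 deg C. cAMP measured by competitive HTRF: anti-cAMP cryptate antibody in lysis buffer plus cAMP-d2, read after 30 minutes at room temperature.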
TCR activator – activators of T cell receptors. primary human leukocytes, anti-CD3, IL-2 HTRF, 48 h. Potency, µM (doses to about 9.22 µM), usual class: activators. 330,000 tested, under 10 active; active means well fitted activation curve with a large enough effect; inconclusive means small, poorly fitted or top-dose-only effect, or another doubt; inactive means no such curve, though single readings can be large or run the other way
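IL-2 produced over 48 hr by a-CD3 bead-stimulated primary human leukocytes exposed to compounds was detected with a homogeneous time-resolved FRET immunoassay, 665nm acceptor signal after 320nm excitation.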
pAkt inh – blocks phosphorylation of Akt; 360,000 compounds, 0.32% hits; activity change, % for hits at 50 µM; Neuro2A IGF-stimulated pAkt S473 HTRF, 20 min; hits give low values; in the data active means activity change below about -80%; inconclusive means mostly about -51% to -80%
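Single-point screen (50 µM final compound) in Neuro2A cells stimulated 20 min with 6 nM IGF at 37 deg C. After lysis, Ser473-phosphorylated Akt read by HTRF (ex 330 nm, em 615/665 nm) as the 665/615 ratio.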
CCT chaperon mod – changes cytosolic chaperonin activity. purified chaperonin ATPase assay, HTRF ADP detection, 30 min. activity change, % (concentration not given with the values), hits read low. 360,000 compounds, 0.3% hits. AID 651819; in the data active means activity change below about -30%
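First, chaperonin was dispensed at 40 nM or 20 nM final depending on batch activity. Next, compounds were pinned at 76 uM and ATP added at 10 uM. After 30 min at 37 °C, ADP detection reagents ran 30 min at ambient temperature.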
Large screens that a line does not name were inactive.

COC(=O)C1=C(c2ccc(-c3ccccc3)c(F)c2)C[C@@H]2CC[C@H]1N2C(=O)N1CCCC1	TSHR antagonist inconclusive, CCT chaperon mod -33
CNc1cc(Cl)c2nonc2c1[N+](=O)[O-]	TSHR antagonist -89
COc1ccc(O)c(CN2CCCC(C(=O)c3ccccc3SC)C2)c1 (centres undefined)	CCT chaperon mod -45
Cc1ccccc1-[n+]1c(-c2ccccc2)cc(-c2ccccc2)cc1-c1ccccc1	TSHR antagonist -75
CN1/C(=C\C=C\C2=[N+](C)c3ccc4ccccc4c3C2(C)C)C(C)(C)c2ccccc21	TSHR antagonist -93 (no result: TCR activator, pAkt inh, CCT chaperon mod)
NC(CCCCCP(=O)(O)O)C(=O)O (centres undefined)	none (no result: TCR activator, pAkt inh, CCT chaperon mod)
C[C@]12CC[C@H](O)C[C@H]1CC[C@@H]1[C@@H]2CC[C@]2(C)[C@@H](C3=CC(=O)OC3)CC[C@]12O	TSHR antagonist -78
O=C1N(c2ccccc2)C(c2cccnc2)N2CCCN12 (centres undefined)	none (no result: TCR activator)
O=C(c1cn(Cc2ccccc2F)c2ncccc12)C(F)(F)F	CCT chaperon mod -36
CCOC(=O)[C@]1(C#N)[C@@H]2C=CC(C(C)=O)=CN2[C@@H](C(N)=O)[C@@H]1c1ccsc1	pAkt inh -106%
Nc1ccccc1N=Cc1c(O)n(CCC2=CCCCC2)c(=O)[nH]c1=O	pAkt inh -115%
Cn1c(O)c(C(=O)c2ccccc2)c(=O)n(C)c1=O	none
COc1ccccc1CN1CCCC(C(=O)c2ccccc2SC)C1 (centres undefined)	none
NC(N)=NOCC[C@H](N)C(=O)O	none (no result: TCR activator, pAkt inh, CCT chaperon mod)
CN(C)CCCN=Cc1c(O)n(CCc2ccccc2)c(=O)[nH]c1=O	none (no result: TCR activator)
COc1ccc2c(c1)c(CCN1CCOCC1)c(C)n2C(=O)c1cccc(Cl)c1Cl	none (no result: TCR activator, pAkt inh, CCT chaperon mod)
CCOC(=O)C1C(=O)N(C)C2(C)CC1c1ccccc1O2 (centres undefined)	pAkt inh -114%
COc1ccc(C(=O)c2sc3nc(C)cc(-c4cccs4)c3c2N)cc1OC	TCR activator inconclusive
Nc1ccc2ccccc2c1	none (no result: TSHR antagonist)
O=c1[nH]c(=O)n(Cc2ccco2)c(O)c1C=NCc1cccs1	pAkt inh -93% (no result: TSHR antagonist, TCR activator)
CC(=NCCC1=CCCCC1)c1c(O)[nH]c(=O)[nH]c1=O	pAkt inh -121%
CN(C)CCCN=Cc1c(O)n(CCc2ccc(F)cc2)c(=O)[nH]c1=O	pAkt inh -120%
COC(=O)C1=C(c2ccc(-c3ccccc3)c(F)c2)C[C@@H]2CC[C@H]1N2C(=O)NCCOc1ccccc1	TSHR antagonist -89
CN1CCC2(CC1)c1ccccc1-c1ccccc12	none (no result: TSHR antagonist)
CN1CCN(c2ccc([N+](=O)[O-])c3no[n+]([O-])c23)CC1	TSHR antagonist -97
C[C@]12CC[C@H](O)C[C@H]1CC[C@@H]1[C@@H]2C[C@@H](O)[C@]2(C)[C@@H](C3=CC(=O)OC3)CC[C@]12O	TSHR antagonist -75
CC1(C)C[C@H]2C=C(C=O)[C@]3(C=O)C[C@]3(C)[C@H]2C1	TSHR antagonist -87
Nc1ccc(-c2ccccc2)cc1	CCT chaperon mod -52 (no result: TSHR antagonist)
NC(CP(=O)(O)O)C(=O)O (centres undefined)	none (no result: TCR activator, pAkt inh, CCT chaperon mod)
N=C(N)c1ccc(CS(=O)(=O)F)cc1	none (no result: TCR activator, pAkt inh, CCT chaperon mod)
COc1ccc(-c2nc3ccccc3c(=O)n2-c2ccc(OC)cc2)cc1	none
CC(=O)O[C@H]1[C@H]2O[C@]23[C@@H]2CC[C@]4(O)C[C@@H](O)CC[C@]4(C)C2CC[C@]3(C)[C@H]1c1ccc(=O)oc1 (some centres undefined)	TSHR antagonist -79
O=C1CC[C@@]2(O)C3Cc4ccc(O)c5c4C2(CCN3CC2CC2)[C@H]1O5 (some centres undefined)	none (no result: TCR activator, pAkt inh, CCT chaperon mod)
Nc1ccc(C2(c3ccc(N)cc3)c3ccccc3-c3ccccc32)cc1	TSHR antagonist -102
NC1CC1c1ccccc1 (centres undefined)	none (no result: TCR activator, pAkt inh, CCT chaperon mod)
O=C(O)[C@@H]1CCN1	none (no result: TCR activator, pAkt inh, CCT chaperon mod)
CCN1C[C@@]2(COC)C3[C@@H](OC)C4[C@@H]1C3([C@@H]1C[C@]3(O)[C@H](OC(=O)c5ccccc5)[C@@H]1[C@]4(OC(C)=O)[C@@H](O)[C@@H]3OC)[C@H](OC)C[C@H]2O	none (no result: TCR activator, pAkt inh, CCT chaperon mod)
Cc1cc([N+](=O)[O-])c(Cl)cc1NC(=O)C(C)C	none
Oc1cccc(/C=N/NP(=S)(c2ccccc2)c2ccccc2)c1	pAkt inh -117%
CC(=NCCCN1CCCCC1)c1c(O)n(Cc2ccccc2)c(=O)[nH]c1=O	pAkt inh -116%
C=CCN1C[C@@H](C)N([C@H](c2ccc(C(=O)N(CC)CC)cc2)c2cccc(OC)c2)C[C@@H]1C	none (no result: TCR activator, pAkt inh, CCT chaperon mod)
CC(C)C12CN3CC(C(C)C)(CN(C1)C3c1cccnc1)C2=O (centres undefined)	pAkt inh -108%
CNc1ccc2oc(C[C@H]3O[C@@]4(CC[C@H]3C)O[C@H]([C@H](C)C(=O)c3ccc[nH]3)[C@H](C)C[C@H]4C)nc2c1C(=O)O	TSHR antagonist -90
CS(=N)(=O)CC[C@H](N)C(=O)O (some centres undefined)	none (no result: TCR activator, pAkt inh, CCT chaperon mod)
O=C(C(=O)N1CCOCC1)c1cn(Cc2ccccc2F)c2ccccc12	none
N#C/C(=C/c1ccc(O)c(O)c1)C(N)=S	none (no result: TCR activator, pAkt inh, CCT chaperon mod)
CN1CC[C@@]2(C)c3cc(OC(=O)Nc4ccccc4)ccc3N(C)[C@@H]12	none (no result: TCR activator, pAkt inh, CCT chaperon mod)
COc1ccc(-n2c(SCCN(C)C)nc3ccccc3c2=O)cc1	CCT chaperon mod -113
CN=C(SCc1ccccc1)c1c(O)n(C)c(=O)n(C)c1=O	pAkt inh -108%
C=Cn1ccnc1P(=S)(c1nccn1C=C)c1nccn1C=C	none (no result: TCR activator)
O=C(N/N=C/c1c(O)n(CCC2=CCCCC2)c(=O)[nH]c1=O)c1ccccc1	none
C=Cn1ccnc1P(=S)(c1nccn1C=C)C1CCCCC1	CCT chaperon mod -77
C[C@]12CC[C@H]3C(CCC4(O)CC(O)CC[C@]34C=O)C1=CC[C@H]2c1ccc(=O)oc1 (some centres undefined)	TSHR antagonist inconclusive

Assay outcomes from PubChem BioAssay.
